# In article PMC7862700, “An all-to-all approach to the identification of sequence-specific readers for epigenetic DNA modifications on cytosine”:
# Legend:
# Assay in all cases: DAPPL (digital affinity profiling via proximity ligation, sequencing); 10 mM Tris-HCl pH 7.5, 50 mM NaCl, 1 mM DTT, 4% glycerol, room temperature, 30 min; GST-TFs on glutathione beads, 16-mer random dsDNA library, 0.1% formaldehyde crosslink after washing; high values mean tight binding
# Settings in all cases: protein: recombinant; tags: N-terminal GST; dsDNA, one strand shown
# [1] = biological target: T1, GABPA (Homo sapiens, UniProt Q06546 1-454)
# T1 sequence: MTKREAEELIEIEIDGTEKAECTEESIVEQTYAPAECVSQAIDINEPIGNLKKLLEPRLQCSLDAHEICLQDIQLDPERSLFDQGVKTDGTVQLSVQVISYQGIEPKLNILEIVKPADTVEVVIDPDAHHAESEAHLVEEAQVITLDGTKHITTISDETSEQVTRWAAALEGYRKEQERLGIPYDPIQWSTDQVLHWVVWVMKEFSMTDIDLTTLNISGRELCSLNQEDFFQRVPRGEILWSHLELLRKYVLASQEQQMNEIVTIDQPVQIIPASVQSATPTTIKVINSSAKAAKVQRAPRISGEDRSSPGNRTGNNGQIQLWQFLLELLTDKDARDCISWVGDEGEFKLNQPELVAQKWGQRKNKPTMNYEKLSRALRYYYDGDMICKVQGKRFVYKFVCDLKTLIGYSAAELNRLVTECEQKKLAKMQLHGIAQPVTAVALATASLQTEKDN
# Outline: (§1)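 Human transcription factors fused to GST were expressed in yeast, captured on glutathione beads, given DNA barcodes and pooled with a GST-only negative control. Pools were incubated with 200 nmole of a 16-mer random double-stranded DNA library in Tris/NaCl/DTT/glycerol buffer at room temperature for 30 min. They were then washed, crosslinked with 0.1% formaldehyde, proximity-ligated (BsaI/T4 ligase, 1 h, 37 °C), PCR-amplified and sequenced on an Illumina NextSeq500. Binding signal is each 6-mer's read frequency for a factor divided by its frequency for the GST control.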
# [2] = biological target: T2, ERG (Homo sapiens, UniProt P11308 1-479)
# T2 sequence: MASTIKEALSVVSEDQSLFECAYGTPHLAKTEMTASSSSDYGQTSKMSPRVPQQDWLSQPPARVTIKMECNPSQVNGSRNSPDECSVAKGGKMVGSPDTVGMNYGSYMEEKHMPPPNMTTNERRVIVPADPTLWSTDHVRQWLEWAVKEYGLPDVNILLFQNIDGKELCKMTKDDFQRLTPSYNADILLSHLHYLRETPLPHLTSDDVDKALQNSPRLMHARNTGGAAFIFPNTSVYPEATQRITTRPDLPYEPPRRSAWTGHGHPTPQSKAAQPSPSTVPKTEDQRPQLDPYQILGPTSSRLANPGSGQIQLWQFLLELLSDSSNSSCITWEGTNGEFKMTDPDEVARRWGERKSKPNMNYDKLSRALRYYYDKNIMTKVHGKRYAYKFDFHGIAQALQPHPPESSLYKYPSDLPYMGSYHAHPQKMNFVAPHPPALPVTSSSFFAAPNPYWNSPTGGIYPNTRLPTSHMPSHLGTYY
# Outline: as §1
# [3] = biological target: ELF1 (Homo sapiens, UniProt P32519 1-619)
# ELF1, sequence (P32519 whole entry): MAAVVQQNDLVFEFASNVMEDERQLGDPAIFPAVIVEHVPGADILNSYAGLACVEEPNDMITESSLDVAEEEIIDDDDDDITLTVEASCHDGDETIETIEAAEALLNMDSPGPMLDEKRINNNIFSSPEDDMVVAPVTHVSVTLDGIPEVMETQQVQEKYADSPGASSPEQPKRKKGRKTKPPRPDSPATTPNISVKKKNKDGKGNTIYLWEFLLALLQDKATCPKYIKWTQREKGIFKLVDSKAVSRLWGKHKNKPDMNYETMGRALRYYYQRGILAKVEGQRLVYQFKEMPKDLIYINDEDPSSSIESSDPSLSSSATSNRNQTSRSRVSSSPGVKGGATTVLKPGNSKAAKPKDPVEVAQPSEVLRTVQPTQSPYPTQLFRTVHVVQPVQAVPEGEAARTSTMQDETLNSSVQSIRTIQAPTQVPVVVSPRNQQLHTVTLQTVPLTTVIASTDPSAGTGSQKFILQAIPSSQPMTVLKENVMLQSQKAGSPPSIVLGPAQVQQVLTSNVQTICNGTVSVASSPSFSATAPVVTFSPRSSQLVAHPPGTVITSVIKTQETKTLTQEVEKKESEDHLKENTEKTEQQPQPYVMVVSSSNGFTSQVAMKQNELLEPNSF
# Outline: as §1
# [4] = biological target: T3, EHF (Homo sapiens, UniProt Q9NZC4 1-300)
# T3 sequence: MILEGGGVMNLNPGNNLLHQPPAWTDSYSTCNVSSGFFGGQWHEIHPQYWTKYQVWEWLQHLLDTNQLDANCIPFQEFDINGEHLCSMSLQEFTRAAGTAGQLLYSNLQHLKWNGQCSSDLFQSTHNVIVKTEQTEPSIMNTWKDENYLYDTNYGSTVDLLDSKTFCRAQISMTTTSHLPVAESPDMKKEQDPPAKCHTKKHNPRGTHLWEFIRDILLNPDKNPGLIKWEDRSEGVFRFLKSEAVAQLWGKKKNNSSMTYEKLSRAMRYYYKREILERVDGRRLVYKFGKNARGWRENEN
# Outline: as §1
# [5] = biological target: SPIB (Homo sapiens, UniProt Q01892 1-262)
# SPIB, sequence (Q01892 whole entry): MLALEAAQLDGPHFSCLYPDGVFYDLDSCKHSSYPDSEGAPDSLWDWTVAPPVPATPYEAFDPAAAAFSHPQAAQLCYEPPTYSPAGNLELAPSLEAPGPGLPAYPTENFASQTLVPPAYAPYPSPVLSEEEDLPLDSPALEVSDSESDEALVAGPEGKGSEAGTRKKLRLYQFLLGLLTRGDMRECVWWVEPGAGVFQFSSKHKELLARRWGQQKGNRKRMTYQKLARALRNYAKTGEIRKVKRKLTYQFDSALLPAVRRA
# Outline: as §1
# [6] = biological target: ETV5 (Homo sapiens, UniProt P41161 1-510)
# ETV5, sequence (P41161 whole entry): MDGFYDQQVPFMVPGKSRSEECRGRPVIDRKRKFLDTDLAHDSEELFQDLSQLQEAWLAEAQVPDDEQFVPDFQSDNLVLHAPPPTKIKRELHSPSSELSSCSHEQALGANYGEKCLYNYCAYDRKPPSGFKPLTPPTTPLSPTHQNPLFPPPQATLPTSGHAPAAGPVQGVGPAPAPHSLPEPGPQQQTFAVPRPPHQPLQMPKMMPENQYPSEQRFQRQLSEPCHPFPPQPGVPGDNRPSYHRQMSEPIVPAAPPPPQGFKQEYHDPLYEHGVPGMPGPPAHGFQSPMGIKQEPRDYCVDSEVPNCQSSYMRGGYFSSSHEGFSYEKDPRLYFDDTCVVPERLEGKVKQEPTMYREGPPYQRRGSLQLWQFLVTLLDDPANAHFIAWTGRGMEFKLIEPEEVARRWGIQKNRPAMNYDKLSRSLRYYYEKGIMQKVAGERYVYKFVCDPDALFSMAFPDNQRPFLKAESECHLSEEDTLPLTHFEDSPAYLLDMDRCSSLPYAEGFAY
# Outline: as §1
# [7] = biological target: ELF4 (Homo sapiens, UniProt Q99607 1-663)
# ELF4, sequence (Q99607 whole entry): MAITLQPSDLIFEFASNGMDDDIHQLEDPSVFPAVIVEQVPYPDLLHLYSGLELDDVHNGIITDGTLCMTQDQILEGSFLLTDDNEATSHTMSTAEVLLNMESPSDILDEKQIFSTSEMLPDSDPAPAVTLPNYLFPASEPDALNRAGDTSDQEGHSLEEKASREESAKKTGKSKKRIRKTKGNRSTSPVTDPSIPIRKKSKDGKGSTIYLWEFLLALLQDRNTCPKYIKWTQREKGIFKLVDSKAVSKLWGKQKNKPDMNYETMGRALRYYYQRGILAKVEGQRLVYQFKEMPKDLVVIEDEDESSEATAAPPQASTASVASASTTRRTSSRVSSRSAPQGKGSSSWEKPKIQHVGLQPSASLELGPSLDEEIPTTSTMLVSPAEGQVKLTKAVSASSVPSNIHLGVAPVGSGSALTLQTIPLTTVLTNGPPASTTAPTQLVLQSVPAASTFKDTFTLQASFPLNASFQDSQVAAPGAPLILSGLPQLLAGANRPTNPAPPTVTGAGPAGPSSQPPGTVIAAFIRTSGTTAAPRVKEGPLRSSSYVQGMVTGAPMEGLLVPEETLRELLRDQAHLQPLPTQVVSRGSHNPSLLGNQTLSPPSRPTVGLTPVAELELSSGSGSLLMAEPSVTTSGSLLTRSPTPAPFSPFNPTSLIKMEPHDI
# Outline: as §1
# [8] = biological target: T4, ETV2 (Homo sapiens, UniProt O00321 1-342)
# T4 sequence: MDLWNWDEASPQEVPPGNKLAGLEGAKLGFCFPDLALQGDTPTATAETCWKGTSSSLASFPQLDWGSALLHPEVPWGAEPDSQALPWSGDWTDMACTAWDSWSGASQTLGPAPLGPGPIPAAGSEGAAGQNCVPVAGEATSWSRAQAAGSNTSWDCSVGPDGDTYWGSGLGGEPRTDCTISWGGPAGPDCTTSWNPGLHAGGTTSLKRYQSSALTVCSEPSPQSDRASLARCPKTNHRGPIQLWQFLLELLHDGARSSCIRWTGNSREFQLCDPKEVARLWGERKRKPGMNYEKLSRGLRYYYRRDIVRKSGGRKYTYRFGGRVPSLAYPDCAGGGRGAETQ
# Outline: as §1
# [9] = biological target: ETV1 (Homo sapiens, UniProt P50549 1-477)
# ETV1, sequence (P50549 whole entry): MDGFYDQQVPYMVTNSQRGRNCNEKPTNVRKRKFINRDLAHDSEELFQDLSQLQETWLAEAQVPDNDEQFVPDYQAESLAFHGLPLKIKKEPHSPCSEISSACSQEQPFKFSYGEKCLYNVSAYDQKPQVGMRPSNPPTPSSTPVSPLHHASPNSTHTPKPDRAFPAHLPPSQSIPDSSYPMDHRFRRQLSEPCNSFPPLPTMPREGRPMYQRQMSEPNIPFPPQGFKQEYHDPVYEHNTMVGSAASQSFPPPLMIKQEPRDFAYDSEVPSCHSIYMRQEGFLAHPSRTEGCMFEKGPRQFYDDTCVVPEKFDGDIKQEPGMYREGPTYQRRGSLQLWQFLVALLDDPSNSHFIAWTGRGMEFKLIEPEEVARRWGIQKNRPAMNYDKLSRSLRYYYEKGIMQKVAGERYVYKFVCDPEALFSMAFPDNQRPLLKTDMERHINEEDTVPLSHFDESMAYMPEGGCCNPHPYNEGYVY
# Outline: as §1
# [10] = biological target: T5, ETV3L (Homo sapiens, UniProt Q6ZN32 1-361)
# T5 sequence: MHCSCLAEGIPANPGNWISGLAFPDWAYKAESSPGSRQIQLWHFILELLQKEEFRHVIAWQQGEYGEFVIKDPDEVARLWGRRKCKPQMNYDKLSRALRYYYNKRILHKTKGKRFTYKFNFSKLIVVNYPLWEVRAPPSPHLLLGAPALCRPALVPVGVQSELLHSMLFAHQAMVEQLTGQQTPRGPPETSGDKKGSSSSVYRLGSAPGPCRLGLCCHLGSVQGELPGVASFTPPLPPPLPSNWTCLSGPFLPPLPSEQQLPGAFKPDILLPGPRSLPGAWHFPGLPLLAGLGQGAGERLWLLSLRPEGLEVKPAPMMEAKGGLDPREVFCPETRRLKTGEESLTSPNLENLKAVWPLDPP
# Outline: as §1
# [11] = biological target: T6, ETS2 (Homo sapiens, UniProt P15036 1-469)
# T6 sequence: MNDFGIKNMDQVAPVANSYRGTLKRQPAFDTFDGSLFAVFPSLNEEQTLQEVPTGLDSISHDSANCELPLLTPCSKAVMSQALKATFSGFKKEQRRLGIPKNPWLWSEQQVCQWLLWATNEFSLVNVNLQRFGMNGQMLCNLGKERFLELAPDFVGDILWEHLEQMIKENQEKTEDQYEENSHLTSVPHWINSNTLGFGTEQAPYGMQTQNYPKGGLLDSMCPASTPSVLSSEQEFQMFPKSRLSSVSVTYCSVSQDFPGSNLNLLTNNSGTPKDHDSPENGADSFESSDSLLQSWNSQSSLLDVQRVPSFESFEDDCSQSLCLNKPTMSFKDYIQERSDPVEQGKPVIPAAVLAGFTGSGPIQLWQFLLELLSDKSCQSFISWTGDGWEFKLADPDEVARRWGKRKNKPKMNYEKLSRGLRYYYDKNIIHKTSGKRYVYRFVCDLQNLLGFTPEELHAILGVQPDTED
# Outline: as §1
# [12] = biological target: T7, ETV7 (Homo sapiens, UniProt Q9Y603 1-341)
# T7 sequence: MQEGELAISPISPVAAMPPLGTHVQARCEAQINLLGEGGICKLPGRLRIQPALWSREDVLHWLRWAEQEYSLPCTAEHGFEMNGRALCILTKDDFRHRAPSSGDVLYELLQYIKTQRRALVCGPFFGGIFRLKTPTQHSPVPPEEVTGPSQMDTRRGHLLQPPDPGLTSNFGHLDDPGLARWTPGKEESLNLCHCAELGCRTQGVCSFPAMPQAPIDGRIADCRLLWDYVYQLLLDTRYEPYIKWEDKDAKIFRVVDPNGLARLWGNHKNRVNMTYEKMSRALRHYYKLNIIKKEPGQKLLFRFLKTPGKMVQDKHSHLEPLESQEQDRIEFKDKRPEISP
# Outline: as §1
sequence,measurement,setting,value
AGAAAA,binding signal,[1],"1.03 fold enrichment (6-mer frequency, TF over GST control)"
same,binding signal,[2],"1.02 fold enrichment (6-mer frequency, TF over GST control)"
same,binding signal,[3],"1.02 fold enrichment (6-mer frequency, TF over GST control)"
same,binding signal,[4],"1.02 fold enrichment (6-mer frequency, TF over GST control)"
same,binding signal,[5],"1.08 fold enrichment (6-mer frequency, TF over GST control)"
same,binding signal,[6],"1.02 fold enrichment (6-mer frequency, TF over GST control)"
same,binding signal,[7],"1.04 fold enrichment (6-mer frequency, TF over GST control)"
same,binding signal,[8],"1.1 fold enrichment (6-mer frequency, TF over GST control)"
same,binding signal,[9],"1.05 fold enrichment (6-mer frequency, TF over GST control)"
same,binding signal,[10],"1 fold enrichment (6-mer frequency, TF over GST control)"
same,binding signal,[11],"1.09 fold enrichment (6-mer frequency, TF over GST control)"
same,binding signal,[12],"1.04 fold enrichment (6-mer frequency, TF over GST control)"
